Screens deposited in PubChem BioAssay by several laboratories.
CYP2C19 inhib = blockers of cytochrome P450 2C19 activity – biochemical, luminescence, ADME assay, primary screen; P33261; CYP2C19 Supersomes, luciferin-H EGE luminescence, 30 min; inhibition, % at 5 µM; hit rate 21% among 96,000; AID 778, 2007;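 active means CYP2C19 inhibition above a set limit at 5 µM in the primary screen, cut at about 50% in these data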;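 further: plate controls were negative control wells for no effect and 2.5 mM tranylcypromine positive control for full effect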
CYP2C9 inh = blockers of cytochrome P450 2C9 activity – biochemical, luminescence, ADME assay, primary screen. hit rate 20% among 96,000. CYP2C9 Supersomes, luciferin-H conversion. inhibition, % at 5 µM;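 active means blocking of liver enzyme CYP2C9 beyond about 50% at 5 µM, limit read from the data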
CYP2C9 activ = human CYP2C9 activators, primary screen, biochemical, luminescence | Cytochrome P450 2C9 (Homo sapiens), P11712 | recombinant CYP2C9, luciferin-H conversion; active compounds read high; factor 1 = untreated enzyme, 0 = blocked | activation factor at 5 µM | hit rate 1.4% among 96,000 | AID 1024, 2008;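 active means activation factor of 2 or more for CYP2C9 at a 5 µM dose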;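 further: 0 = sulfaphenazole-blocked wells and 1 = vehicle-only wells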
CYP2C19 activ = human CYP2C19 activators, primary screen, biochemical, luminescence; Cytochrome P450 2C19 (Homo sapiens), P33261; recombinant CYP2C19, luciferin-H EGE luminescence; active compounds read high; 0 = fully inhibited enzyme, 1 = untreated enzyme; activation factor at 5 µM; 96,000 tested, under 10 active; AID 1025, 2008;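 active means activation factor of at least 2 at 5 µM in the primary screen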;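 further: 0 = wells with 2.5 mM tranylcypromine and 1 = vehicle-only wells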
PLK1 inh = human PLK1 kinase inhibitors, primary screen, biochemical, TR-FRET; recombinant PLK1 kinase, TR-FRET peptide phosphorylation; inhibition, % at 10 µM; hit rate 0.53% among 97,000; AID 619, 2007;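 active means inhibition of 50% or more in the single-concentration screen; inactive means inhibition below 50%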;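 further: 0% = DMSO max control and 100% = H-89 dihydrochloride min control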
Target sequence (P53350 whole entry, looked up): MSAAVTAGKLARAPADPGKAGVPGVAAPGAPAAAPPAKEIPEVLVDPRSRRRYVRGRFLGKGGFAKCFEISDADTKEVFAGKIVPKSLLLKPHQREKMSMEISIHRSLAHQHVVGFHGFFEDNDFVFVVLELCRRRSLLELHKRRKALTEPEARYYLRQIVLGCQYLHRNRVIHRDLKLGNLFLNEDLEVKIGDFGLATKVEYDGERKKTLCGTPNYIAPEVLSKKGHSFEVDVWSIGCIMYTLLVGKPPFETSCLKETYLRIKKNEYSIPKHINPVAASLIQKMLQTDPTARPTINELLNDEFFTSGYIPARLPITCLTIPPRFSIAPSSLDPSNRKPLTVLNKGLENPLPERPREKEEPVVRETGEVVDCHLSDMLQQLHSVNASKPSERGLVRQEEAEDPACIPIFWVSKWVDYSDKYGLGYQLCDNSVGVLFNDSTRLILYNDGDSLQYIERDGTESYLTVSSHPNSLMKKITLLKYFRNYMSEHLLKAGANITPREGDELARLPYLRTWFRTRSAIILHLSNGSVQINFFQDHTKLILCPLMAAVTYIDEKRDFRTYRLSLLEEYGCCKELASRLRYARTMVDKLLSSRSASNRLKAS
PLK1 PBD inh = Plk1 polo box domain binding inhibitors, primary screen, biochemical, fluorescence polarization. Plk1 PBD phosphopeptide binding. inhibition, %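 (tested at about 20 µM)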. hit rate 0.13% among 97,000. AID 693, 2007; in the data active means inhibition above about 34%, passing the limit was not always enough
Starred values were filed as active, the others as inactive; / = not tested or not shown. Shown are actives, neighbours in structure and some others; about 28% of the full set was active somewhere.

SMILES	CYP2C19 inhib	CYP2C9 inh	CYP2C9 activ	CYP2C19 activ	PLK1 inh	PLK1 PBD inh
Cc1ccc(S(=O)(=O)NC(C)C(c2cccs2)N2CCN(C)CC2)cc1 (configuration not stated)	/	/	/	/	-7	26
Cc1ccc2[nH]c3c(c2c1)CCC3=O	14	23	0.8	0.9	-14	-7
O=C(CN(Cc1ccc(Cl)c(Cl)c1)S(=O)(=O)c1ccccc1)N/N=C\c1ccc2c(c1)OCO2	19	65*	0.4	0.8	26	-20
Cc1ccccc1C(=O)O/N=C1\CCS(=O)(=O)c2sccc21	3	2	1	1	-14	-18
COc1ccccc1CNC(=O)CN(c1ccc(C)cc1)S(=O)(=O)c1c(C)nn(C)c1C	70*	81*	0.2	0.3	3	-14
Cc1cccc(NC(=S)N(C)C2(c3ccccc3Cl)CCCCC2=O)c1 (configuration not stated)	97*	68*	0.3	0	-15	10
CC(C)(C)n1nnnc1CN1CCSCC1	31	0	1	0.7	1	26
COc1ccc(C2SCC(=O)N2CC23CC4CC(CC(C4)C2)C3)cc1 (configuration not stated)	-6	15	0.9	1.1	-12	11
CN(Cc1ccccc1)C(=O)CCSc1nc(-c2ccc3c(c2)OCO3)cc(C(F)(F)F)n1	/	/	/	/	-14	-12
Cc1ccc(CC2CC(=O)N(Cc3ccco3)C2=O)cc1 (configuration not stated)	88*	55*	0.4	0.1	0	15
COc1cc(C2CC(=O)N3CN(c4ccccc4C)CSC3=C2C#N)cc(OC)c1OC (configuration not stated)	37	64*	0.4	0.6	4	-19
CCS(=O)(=O)N1CCN(Cc2nc3ccccc3c(=O)[nH]2)CC1	3	6	0.9	1	/	/
CC1CCCN(C(=O)CSc2cnc3ccccc3n2)C1 (configuration not stated)	50*	11	0.9	0.5	-12	6
Cc1nc(N)sc1-c1csc(Nc2ccccn2)n1	50	61*	0.4	0.5	4	1
COC(=O)C(Cc1cncn1COCc1ccccc1)NC(=O)OC(C)(C)C (configuration not stated)	36	25	0.8	0.6	-7	0
N/C(=N\OC(=O)c1ccccc1Cl)c1ccccn1	38	40	0.6	0.6	-14	14
COc1ccc(CN(C(=O)CN2C(=O)C(C)Oc3ccccc32)C2CCCC2)c(OC)c1 (configuration not stated)	81*	88*	0.1	0.2	13	-4
Cc1cc(C)c(NC2=NS(=O)(=O)c3ccccc32)c(C)c1	-8	3	1	1.1	-33	19
Cc1nc(-c2ccc(NS(C)(=O)=O)cc2)cs1	-11	3	1	1.1	-1	-1
O=C(NC1CCCCCCC1)C1CCCN(S(=O)(=O)c2cnc[nH]2)C1 (configuration not stated)	87*	55*	0.5	0.1	-6	-32
CCOC(=O)Cc1nnc(NC(=O)CSc2ccccc2)s1	-10	17	0.8	1.1	-5	1
CC1=C(C(N)=O)C(c2ccc(Cl)cc2Cl)n2ncnc2N1 (configuration not stated)	51*	-5	1.1	0.5	1	-25
COc1cccc(C2CC(c3ccccc3Cl)n3ncnc3N2)c1 (configuration not stated)	97*	52*	0.5	0	/	/
CCOC(=O)c1ccc(NS(=O)(=O)c2cc(-c3nnnn3C(C)C)ccc2OC)cc1	90*	91*	0.1	0.1	-7	-11
COC(=O)C1=C(C)NC2=C(C(=O)CCC2)C1c1cccs1 (configuration not stated)	79*	76*	0.2	0.2	-6	5
SMILES	CYP2C19 inhib	CYP2C9 inh	CYP2C9 activ	CYP2C19 activ	PLK1 inh	PLK1 PBD inh
CC(C)Oc1ccccc1C1CC(=O)Nc2cc3c(cc21)OCCO3 (configuration not stated)	96*	96*	0	0	-6	-7
CC(C)C1N(S(=O)(=O)c2ccccc2)CCN1S(=O)(=O)c1ccccc1	100*	100*	0	0	-10	-7
O=C(COC(=O)c1cccnc1)Nc1cccc(Cl)c1	86*	69*	0.3	0.1	-14	-4
CCn1nc(C(=O)OCc2c(C)noc2C)c2ccccc2c1=O	-35	76*	0.2	1.4	-2	-5
CCOC(=O)C1CCN(c2c(NC3CCCc4ccccc43)c(=O)c2=O)CC1 (configuration not stated)	-13	2	1	1.1	-15	-3
CCOc1ccc(NC(=O)CSc2n[nH]c(=O)n2-c2ccccc2)cc1	25	-36	1.4	0.7	-15	17
COCCn1c(N2CCN(c3ccc(OC)cc3)CC2)nc2c1c(=O)[nH]c(=O)n2C	61*	42	0.6	0.4	2	4
CCC(C)(C)n1nnnc1C(c1ccc(OC)c(OC)c1)N1CCN(c2ccc(F)cc2)CC1 (configuration not stated)	/	/	/	/	17	-21
Cc1ccc(CNC(=O)CN(C)S(=O)(=O)c2cccc3cccnc23)cc1	88*	42	0.6	0.1	-16	0
CCC1CCCCN1CCCn1c(=S)[nH]c2ccccc2c1=O (configuration not stated)	6	10	0.9	0.9	-12	-10
COc1ccc(OC)c(S(=O)(=O)Nc2cnc3ccccc3c2)c1	73*	24	0.8	0.3	-6	-13
Clc1ccc(Cl)c(-c2ccc(/C=N/c3ncn[nH]3)o2)c1	4	-187	2.9*	1	-9	1
CCOC(=O)c1c(C)nc2c(C#N)cnn2c1C	63*	-7	1.1	0.4	-9	-13
CCOC(=O)C(NCc1ccco1)(NC(=O)c1ccccc1)C(F)(F)F (configuration not stated)	76*	44	0.6	0.2	-1	19
CC(=O)Nn1cnc2c(c1=O)C1(CCCCC1)Cc1ccccc1-2	37	32	0.7	0.6	-11	-16
Cc1ccc(SCCNC(=O)c2ccc(C)c(S(=O)(=O)Nc3ccccc3C)c2)cc1	67*	68*	0.3	0.3	-13	-12
CCn1c(SCc2ccc(F)cc2)nnc1C1CCN(S(=O)(=O)c2ccc(OC)cc2)CC1	17	-86	1.9	0.8	-9	-3
Cc1c(C(=O)NCc2cccnc2)oc2ccccc12	64*	20	0.8	0.4	-6	17
CCOC(=O)C(/C=N/c1cc(C)nn1-c1ccccc1)=C(\C)O	59*	70*	0.3	0.4	-2	-6
CCCCn1c(SCC(=O)NCc2ccco2)nc2ccccc2c1=O	65*	52*	0.5	0.4	5	-11
N#CCCN1CCN(C(=S)c2ccc(-c3cc(Cl)ccc3Cl)o2)CC1	30	-174	2.7*	0.7	-12	-10
CCc1cc(=O)oc2cc(OCC(N)=O)c(Cl)cc12	-4	-6	1.1	1	-4	-17
